Most compounds without a hit are left out; they make up all but 21% or so of the library.
Cycloheximide cs – affects cycloheximide protein synthesis inhibition readout, counter-screen | cell reporter, cycloheximide protein synthesis inhibition counterscreen | max response, % | 12% of 300,000 active | AID 2314; in the data active = max response mostly above about 13%, no sharp cut-off; inactive = mostly below about 14%; also: read at 38.3 µM for the half of the compounds with a filed dose; 0% is about no effect
Pf growth 48h – P. falciparum growth inhibition at 48 hours (one generation); P. falciparum luciferase growth in erythrocytes, 48 h; Potency, µM (series often up to 28.7 µM), for the others: at the highest dose activity change, negative = inhibition, usual class: inhibitors; 5.9% of 310,000 active; also: potency is read from the fitted curve at half-maximal effect; % is scaled to controls: 0 for no effect and ±100 for the full control effect
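First compound was added to culture medium, then infected red cells at 0.1% parasitemia and 2% hematocrit (final). After incubation at 37 C under 5% CO2, luciferase detection reagent was dispensed and light output recorded.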
Pf growth 96h – inhibits malaria parasite growth, 96 h | Potency, µM (highest dose often 28.7 µM), inactives show at the highest dose activity change, negative = inhibition, usual class: inhibitors | 6.9% of 320,000 active | P. falciparum luciferase reporter growth, 96 h; also: potency is read from the fitted curve at half-maximal effect; % is scaled to controls: 0 for no effect and ±100 for the full control effect
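P. falciparum expressing integrated firefly luciferase, in erythrocytes at 2% hematocrit, 0.05% parasitemia, incubated with compounds 96 h at 37 C, 5% CO2. Growth inhibition read as loss of luminescence; two-generation exposure targets delayed-death apicoplast inhibitors.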
Shiga inhibitor – blocks Shiga toxin action in Vero cells. inhibition, % at 38.7 µM. Vero cells, Shiga toxin protein synthesis inhibition reporter. 9.2% of 290,000 active. AID 2315; in the data active = inhibition mostly above about 28%, no sharp cut-off; inactive = mostly below about 43%; also: 0% is about no effect
* hit, by the source's call; u = inconclusive; x = no result shown; [ ] = remark or other dose. Unless noted, calls follow the shape of the dose curve; as a rule, active = well fitted inhibition curve with a large enough effect; inconclusive = small, poorly fitted or top-dose-only effect, or another doubt; inactive = no such curve, though single readings can be large or run the other way.

SMILES | Cycloheximide cs | Pf growth 48h | Pf growth 96h | Shiga inhibitor
O=C(COc1ccccc1F)Nc1ccc(S(=O)(=O)NCc2ccco2)cc1 | 39.8* | -9.4% | u | 39.5
[O-][n+]1c2c(nn1-c1ccccc1)/C(=N/O)CCC2 | 2.3 | 10.0% | u | -4.4
CC1CN(Cc2cc(=O)oc3cc(O)ccc23)CC(C)O1 (stereo unspecified) | 1.4 | u | u | -5.2
Cc1cccc(OCc2nnc(SC(C)C(=O)O)n2-c2ccccc2)c1 (stereo unspecified) | -1.5 | -18.6% | 15.7% | x
COc1cccc(C(=O)NCc2ccc3c(c2)OCO3)c1OC | 7.8 | -5.9% | u | 23.6
O=C(Nc1ccccc1N1CCCCC1)c1ccc(-c2ccc(Cl)cc2)o1 | 5.5 | u | u | 5.9
COc1ccc(NC(=O)c2c(N)cnn2C)cc1 | 18.1* | 42.8% | u | 24.6
O=CN/C=C/c1cc(O)ccc1O | 4.4 | -25.0% | -16.3% | 9.8
O=C(CN1CCN(C(=O)c2ccccc2)CC1)Nc1cc(S(=O)(=O)N2CCCC2)ccc1Cl | x | 10.4µM* | u | x
COc1ccc(C(=O)COC(=O)CCc2nc3ccccc3[nH]c2=O)cc1Br | -0.5 | -6.9% | 4.6% | -6.6
Cc1ccc(C(=O)CSc2nc(-c3ccccc3)cc(=O)[nH]2)cc1 | -1.5 | u | -4.7% | -7.3
CCc1ccc(N/C(=N/c2nc(C)cc(C)n2)NC(C)=O)cc1 | 7.2 | x | u | -1.6
O=C(O)CC(C(=O)O)n1nc(-c2ccccc2)cc1-c1ccccc1 (stereo unspecified) | 38.9* | 72.4% | 3.4% | 73.4
COc1ccc(C(=O)O/N=C(\N)c2ccccc2)cc1 | 3.3 | -27.2% | -5.1% | -15.1
COc1ccc(C(=O)Nc2ccc3ncccc3c2)cc1 | 12.0 | 0.0% | 122.0% | -10.8
CCCCCC(O)(c1ccc(OC)cc1)C(CN1CCOCC1)c1ccccc1 (stereo unspecified) | -3.4 | 1.65µM* | 8.0% | -6.4
Cc1cc(-c2nnc(SCCC(=O)Nc3ccccc3)o2)no1 | 34.5* | -15.5% | u | -12.1
CCOC(=O)N1CCC(N(CCOC)C(=O)Nc2ccc(CC)cc2)CC1 | -2.2 | -26.0% | 7.38µM* | 5.2
O=C(NCCc1c[nH]c2ccccc12)c1cnc2n(c1=O)CCS2 | 30.5* | 70.2% | 34.2% | 58.8*
O=C(CN1CCN(C(C(=O)Nc2ccc(F)cc2)c2ccccc2)CC1)NC1CC1 (stereo unspecified) | x | u | 14.7µM* | x
CC(=O)Nc1ccc(OCC(O)Cn2cncn2)cc1 (stereo unspecified) | -6.8 | 26.8% | 52.3% | -2.1
O=C(Nc1ccc(N2CCCC2)cc1)c1cc(Cl)ccc1Cl | 13.2* | 29.7% | u | x
NC(=O)c1ccc(N2CCN(c3ccc(O)cc3)CC2)c([N+](=O)[O-])c1 | -4.1 | u | 1.65µM* | 0.6
Cc1ccc(CN/C=C/C(=O)c2ccc(Br)cc2)cc1 | 36.6* | 29.1% | 38.2% | 60.3*
Cc1cccc(NC(=O)C(C)SCc2nc3sc4c(c3c(=O)[nH]2)CCCC4)n1 (stereo unspecified) | x | u | 20.4% | x
SMILES | Cycloheximide cs | Pf growth 48h | Pf growth 96h | Shiga inhibitor
CCCCn1c(CNC(=O)c2cccs2)nc2ccccc21 | -0.4 | 5.22µM* | 2.08µM* | -4.3
CC(C)c1nc(SCC(=O)Nc2c[nH]c(=O)[nH]c2=O)c2cnn(-c3ccccc3)c2n1 | -2.9 | -17.8% | 3.0% | -3.9
Cc1ccc(/C=N/NC(=O)c2ccc(Br)o2)s1 | 42.9* | 31.4% | 29.3% | 81.7*
O=C(NCC(=O)N1CCN(Cc2ccccc2)CC1)c1ccc(Br)o1 | 13.6* | 28.6% | 6.6% | 16.4
O=C(O)c1ccccc1CSc1nc2ccccc2o1 | 35.0* | 70.2% | 212.7% | 67.3*
CCNc1nc(NCC)n2c(SCC(=O)NC34CC5CC(CC(C5)C3)C4)nnc2n1 | -3.0 | u | u | -11.8
COC(=O)c1sccc1NS(=O)(=O)c1ccccc1[N+](=O)[O-] | x | -5.2% | 14.1% | x
COc1ccc(/C=C2/N=C(SC3CCOC3=O)N(c3cccc(OC)c3)C2=O)cc1 (stereo unspecified) | 4.8 | u | u | -3.9
Cc1oc(-c2ccccc2Cl)nc1CN(Cc1ccccn1)C[C@@H]1CCC(=O)N1 | 13.9 | 8.4% | u | 5.5
CCOc1ccc(NC(=O)C2CCN(S(=O)(=O)c3ccc4c(c3)NC(=O)C(C)S4)CC2)cc1 (stereo unspecified) | -8.6 | u | u | -3.5
CCOC(=O)CSc1nc2c(sc(=S)n2-c2ccccc2)c(=O)n1-c1ccc(OC)cc1OC | 8.0 | 10.4µM* | 10.8% | 11.5
COc1ccc(NC(=O)CN(C)S(=O)(=O)c2cccs2)cc1 | 28.7* | 42.7% | 51.0% | 40.1*
Cc1nn(-c2ccccc2)c(Cl)c1/C=N/NC(=O)c1ccc(NS(=O)(=O)c2cccs2)cc1 | 20.0* | u | -7.7% | 32.2
C/C(=N\n1c(C)nc2ccccc2c1=O)c1ccc(C)o1 | -0.7 | 31.4% | 34.4% | 11.2
CC1CCCN(C(=O)COc2ccc(-c3ccccc3)cc2)C1 (stereo unspecified) | 17.3 | 20.4% | 10.6% | 40.1*
CC(Cc1ccccc1)NC(=O)c1ccc([N+](=O)[O-])cc1 (stereo unspecified) | 30.0* | 232.4% | u | 60.7*
Cc1ccc2nc(N(CCCN(C)C)C(=O)c3cc(-c4cccs4)nc4ccccc34)sc2c1 | 15.7 | -28.6% | 13.1µM* | 23.2
Nc1cc(N)nc(SCC(=O)c2ccccc2)n1 | 40.0* | 18.5% | u | 11.9
Cc1ccc2nc3ccc(N4CCCC4)nn3c(=O)c2c1 | 34.9* | 171.3% | 4.65µM* | 63.2
Cc1cc(C)n2nc(C(=O)N/N=C/c3ccco3)nc2n1 | -1.1 | 9.3% | 22.3% | -1.1
CSc1nc2ccc(NC(=O)c3nn(C(C)C)c(=O)c4ccccc34)cc2s1 | 53.4* | 17.1% | -24.9% | 101.9*
COc1ccc(NC(=O)c2ccco2)cn1 | 10.7 | 71.6% | 88.8% | 27.5
COc1cccc(CCNC(=O)CCCC(=O)c2ccccc2)c1 | 5.4 | -9.8% | u | 15.0
O=C(NC1CCCN(Cc2ccccc2F)C1)C1CCC1 (stereo unspecified) | 0.6 | 17.5% | -25.9% | -5.7
CCC(=O)N1CCc2cc(S(=O)(=O)CCC(=O)N(C)c3ccc(OC)cc3)ccc21 | -1.1 | -13.8% | 27.8% | -9.6
SMILES | Cycloheximide cs | Pf growth 48h | Pf growth 96h | Shiga inhibitor
C#CCNC(=O)C1=C[C@H](c2coc3ccccc3c2=O)[C@@H](CCCO)[C@H](OCC)O1 | 0.6 | 4.4% | -16.1% | -4.4
COc1cc2c(cc1O)CC[C@@H]1[C@@H]2CC[C@]2(C)[C@@H](O)CC[C@@H]12 | -8.4 | x | x | -13.8
O=[N+]([O-])c1cccc(S(=O)(=O)Nc2cccc(-c3ccc(N4CCCC4)nn3)c2)c1 | x | u | 6.57µM* | x
Cc1ccc(-c2nc(C3CCCN(S(=O)(=O)c4ccc(C)cc4)C3)no2)cc1 (stereo unspecified) | -3.7 | x | u | -12.3
Cc1csc(NC(=O)C2CCCC2)n1 | 27.8* | x | 56.2% | 32.7
COc1ccc(NC(=O)Nc2ccccc2OC)cc1 | 40.5* | 132.8% | x | 60.8*
CN(C)S(=O)(=O)c1cccc(NC(=O)c2cncc(Br)c2)c1 | 8.5 | 24.8% | 64.1% | 17.4
CCOC(=O)Cc1cnc(NC(=O)Cn2nnc(-c3ccc(OCC)cc3)n2)s1 | 3.3 | 0.0% | 6.57µM* | 32.8
COc1ccc(-c2noc(COc3ccccc3OC)n2)cc1OC | 12.5* | 7.2% | 22.0% | 50.1*
CCOc1cc(CNCCSc2nnnn2C)cc(Br)c1OCc1ccccc1F | -1.3 | u | 8.28µM* | -14.8
Cc1ccc(SCc2nc(N)nc(Nc3ccccc3C)n2)cc1C | 10.3 | -0.2% | u | 8.3
Cc1ccccc1OCC(=O)Nc1ccc2c(c1)n(C)c(=O)n2C | 2.0 | u | -18.7% | -3.6

High-throughput results as filed in PubChem BioAssay.
